Source: PubChem BioAssay AID588405 (Sanford-Burnham Center for Chemical Genomics, 2011)
Where “and” joins values, the source holds several entries; their conditions need not be identical. Equal entries are not always repeated. The whole screen tested about 360,000 compounds, of which about 6,200 (1.7%) were called active.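 The calls were made as follows: active = inhibition of at least 50% at 20 µM; inactive = the rest.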 Shown is part of a subset that was picked to be rich in actives.

Test: inhibition of PEG-3 promoter activity – cell-based, HeLa, luciferase luminescence, primary screen (AID 588405)
Conditions: HeLa PEG-Prom luciferase reporter, overnight, at 20 µM, active compounds read high

inhibition, active:
Nc1ccccc1SC(C[N+](=O)[O-])c1ccccc1 (configuration not stated) 63.5%
NC(Cc1ccccc1)c1csc(Nc2cc(Oc3ccccc3)ncn2)n1 (configuration not stated) 54.6%
CC1(C)CCSC(/C=C/c2ccccc2)=N1 106%
Cc1ccc(Cc2cnc(NC(=O)/C(C#N)=C/c3ccc(-c4cccc([N+](=O)[O-])c4)o3)s2)cc1 71.1%
O=C1/C(=C\c2ccccc2Cl)SC(=S)N1CCC(=O)N1CCCc2ccccc21 105%
COc1cccc2sc(N(CCCN(C)C)C(=O)C(c3ccccc3)c3ccccc3)nc12 99.4%
CC1CC(=S)Nc2ccccc2N1Cc1ccccc1 (configuration not stated) 55.4%
NC(N)=Nc1nc(-c2ccccc2)c2cc(Cl)ccc2n1 108%
Cc1c(C(=O)Nc2cccc(Cl)c2)cn2c(nc3ccccc32)c1C#N 60.9%
COc1cccc2sc(N(CCCN(C)C)C(=O)CCS(=O)(=O)c3ccccc3)nc12 96.4%
Cc1cccc(NC(=O)c2nc(S(=O)(=O)Cc3ccccc3)ncc2Cl)c1 111%
CC(C)n1cnc2c(Nc3cccc(Cl)c3)nc(N(CCO)CCCO)nc21 96.1%
CCc1ccc2nc(N(CCCN(C)C)C(=O)c3ccc4c(c3)OCCO4)sc2c1 76%
NC(=O)C1CCN(C(=O)c2cc(S(=O)(=O)N3CCN(c4ccccc4)CC3)ccc2Cl)CC1 56.8%
CN(C)CCCN(C(=O)c1ccc(S(=O)(=O)N2CCCCCC2)cc1)c1nc2ccc(Br)cc2s1 57.8%
COc1ccc(CC(N)c2csc(NC(=O)NC(c3ccccc3)c3ccccc3)n2)cc1 (configuration not stated) 96.6%
COc1ccc2sc(-c3ccc(S(C)(=O)=O)cc3)c(C#Cc3cncn3C)c2c1 54.5%
Cc1csc2ncc(C(=O)N(Cc3ccccc3)c3ccccn3)c(=O)n12 81.4%
Cc1ccc(NC(=S)NC(NC(=O)Cc2cccc3ccccc23)C(Cl)(Cl)Cl)cc1 (configuration not stated) 105%
O=c1oc2ccccc2cc1-c1cn(-c2ccccc2)c(=S)[nH]1 98.7%

inhibition, inactive:
C=C(C)COc1ccc(-c2ncncc2-c2ccc(OC)cc2)c(O)c1 -25.6%
COc1ccccc1N1CCN(/N=C\C(Br)=C\c2ccccc2)CC1 -183%
CCCOc1ccc(/C=N/NC(=O)C2CC2)c(OCCC)c1 -4.16%
CC1(C(=O)NS(=O)(=O)c2cccc(OC(F)F)c2)CCN1C(=O)C1CC1 (configuration not stated) -2.21%
CS(=O)(=O)N(CC(=O)N1CCCC1)Cc1ccccc1 3.29%
Cc1cccc(-n2ncc3c(=O)[nH]c(SCC(=O)Nc4cc(C)on4)nc32)c1 15.5%
CCNC(=O)C1(C)CCCN(C(=O)c2c(C)noc2C)C1 (configuration not stated) -5.02%
CC(C)C1C(=O)N(Cc2cn(CCC3OCCO3)nn2)CCS(=O)(=O)N1Cc1ccc(-c2ccccc2C(F)(F)F)cc1 (configuration not stated) 12.5%
C/C(=N/Nc1nc(-c2ccccc2)c(CC(=O)O)s1)c1ccccc1 -245%
CC(Nc1ccc([N+](=O)[O-])cc1[N+](=O)[O-])c1ccccc1 (configuration not stated) 31.3%
CCCNC(=O)C1(C)CCCN(C(=O)c2cccc(OC(C)=O)c2C)C1 (configuration not stated) -1.66%
CN1C[C@@H](CO)O[C@@H](n2cnc3c(N4CCN(CCO)CC4)ncnc32)C1 8.41%
OC[C@H]1O[C@@H](c2nc(-c3nc(-c4ccc(F)cc4)no3)cs2)[C@H](O)[C@@H](O)[C@H]1O -42.8%
CC1(C(=O)NS(=O)(=O)c2cccs2)CCN1C(=O)Cc1ccc(-c2ccccc2)cc1 (configuration not stated) 1.06%
CCCN(CCC)CCNC(=O)c1cc2c(C)nc3ccccc3c2o1 18.8%
CC(C)(C)OC(=O)N1CCN(C(=O)c2[nH]c(C(F)(F)F)nc2-c2ccccc2)CC1 5.18%
CCn1cc(C(=O)NCC2COc3ccccc3O2)c2cc(OC)c(OC)cc2c1=O (configuration not stated) 8.43%
CCOc1ccc(C(CCc2ccccc2)NC(=O)c2ccc(OC)c(OC)c2)cc1OCC (configuration not stated) 11.6%
CCCCC(=O)N(C)c1c(CC)nc2c(OCc3ccc(Cl)cc3Cl)cccn12 39%
c1ccc2c(c1)CSc1sccc1C2=C1CCNCC1 33.5%
NC(=O)c1nsc(C(=O)N(CC(=O)NCc2ccc(F)cc2)Cc2ccco2)c1N 17.3%
COc1ccc(Cl)cc1-c1cc(C(=O)Nc2cc(OC)c(OC)c(OC)c2)[nH]n1 33.8%
COc1ccccc1NC(=O)CCC(=O)N1CC(C)Oc2ccc(C)cc21 (configuration not stated) 14.5%
O=C(NCc1ccncc1)C1CCN(C(=O)c2cccc(Cl)c2)CC1 0.12%
CCOC(=O)N(C)c1c(CC)nc2c(OCc3ccccc3C(=O)OC)cccn12 13.4%
COc1cccc(-c2cc3nc(NCc4ccccc4OC)n(C)c(=O)c3s2)c1 -50%
COC(=O)[C@@H]1C[C@@]2(O)[C@H](O)[C@H](O)[C@H](O)C[C@H]2N1Cc1ccc(C(C)(C)C)cc1 2.16%
COc1ccc(-c2cc(NC(C)=O)c3ncc(-c4cc(OC)c(OC)c(OC)c4)n3c2)cn1 9.76%
FC(F)(F)c1ccccc1Cc1c(-c2ccccc2)nc2c3ccccc3ccn12 -34.1%
COc1cc(/C=N/NC(=O)c2cc(-c3ccccc3C)nc3ccccc23)cc(OC)c1O 10.1%
CCOC(=O)c1sc(NC(=O)CCN2CCOCC2)c(C(=O)OCC)c1C 4.41%
Cn1c(NCc2cccnc2)nc2cc(-c3ccc(F)cc3)sc2c1=O -200%
COc1ccc(OC)c(NC(=O)c2cc(-c3cc(F)ccc3OCC3CCCO3)n[nH]2)c1 (configuration not stated) 25.5%
O=S(=O)(Nc1cccc(-n2cnnn2)c1)c1cnc(Cl)c(Cl)c1 3.56%
Oc1cccc2cc(-c3ccncc3)cnc12 -97.7%
CCN(c1ccccc1)S(=O)(=O)c1cccc(C(=O)NCc2ccccc2CN2CCOCC2)c1 -0.46%
CC1(C(=O)NCC2CCOCC2)Cc2c(-c3cccc(C(N)=O)c3)ccnc2O1 (configuration not stated) 8.22%
CCc1nc2ccc(C(=O)Nc3cc(-c4ccccc4)ccc3OC)cn2c1N(CC)CC(=O)N(C)C -22.1%
CC(C)C(C)NC(=O)COc1nc2ccccc2nc1N(C)C1CCCCC1 (configuration not stated) 2.14%
Cc1cc(NC(=O)CSc2ncc(C(F)(F)F)cc2Cl)no1 5.97%
CCCNC(=O)C1(C)CCN(C(=O)c2ccccc2OC(F)(F)F)C1 (configuration not stated) -13.6%
O=C(NCc1ccccc1Cl)c1csc([C@@H]2O[C@H](CO)[C@@H](O)[C@H]2O)n1 9.43%
O=C(Nc1ccc2ccccc2c1[N+](=O)[O-])c1ccccc1 -223%
COC(=O)CNC(c1ccccc1Cl)c1cc(Br)ccc1NC(=O)CCN1CCOCC1 (configuration not stated) 20.5%
CC(C)Nc1nc(NCCOc2ccccc2Cl)c2sccc2n1 34.3%
O=C(NCc1ccc2c(c1)OCO2)c1cc([N+](=O)[O-])ccc1N1CCOCC1 17.4%
CC1(C(=O)O)CCCN(C(=O)/C=C/c2ccccc2)C1 (configuration not stated) 5.91%
COc1ccc(-c2cc(C(=O)n3cnc4ccccc43)c3ccccc3n2)cc1 -64%
CC(NCC(=O)Nc1ccccc1C(=O)NC1CC1)c1ccccc1Cl (configuration not stated) 6.43%
C=C(C)Cn1c(N2CCCC2)nc2c1c(=O)[nH]c(=O)n2C -3.39%
CCOc1ccc(N(CC(=O)NCC2CCCO2)S(=O)(=O)c2ccc(C)cc2)cc1 (configuration not stated) 14.4%
COc1cc(/C=C2/C(=O)ON=C2C)ccc1OCc1cccc(F)c1 45.1%
CC(C)(C)OC(=O)C[C@H]1C/C=C\C[C@@H](CC(=O)N[C@H](CO)Cc2ccccc2)C(=O)NC[C@@H](c2ccccc2)OC1=O -1.52%
CCOC(=O)c1ccc(-c2ccc3ncnc(N(C)Cc4sccc4C)c3c2)o1 31.1%
CN1OC[C@@H]2CN(C(=O)c3cccnc3)[C@H](c3ccc(N4CCCCC4)cc3)C[C@@H]21 -11.6%
COc1ccc([N+](=O)[O-])cc1NCC(=O)c1ccc(C)cc1 -17.2%
CN(CCOc1ccc(CC2SC(=O)NC2=O)cc1)c1ccccn1 (configuration not stated) -26.7% and -30.1%
Cc1cc(Cl)ccc1-c1nc(NCCN(C)C)nc2ccsc12 5.65%
OC(c1ccc(F)cc1)c1ncc(-c2cccc(C(F)(F)F)c2)[nH]1 (configuration not stated) 25.3%
O=c1c2c3c(sc2n(CCN2CCCC2)c(=O)n1Cc1ccccc1)CCCCC3 -15%
Cc1sc2ccccc2c1CNC[C@H]1O[C@@H](n2ccc(=O)[nH]c2=O)[C@H](O)[C@@H]1O -4.81%
CCC(=O)c1ccc(OCC(=O)Nc2ccc(N3CCCCC3)cc2)cc1 -13.9%
CC(OC(=O)/C=C/c1ccccc1)C(=O)NC1CCCCC1C (configuration not stated) 6.61%
C/C(CC1CC(C)(C)OC1=O)=N/Nc1nc(-c2ccccc2)cs1 (configuration not stated) -108%
CC(C)Oc1c(Br)cc(Br)cc1/C=N/NC(N)=S 48.7%
Cc1ccc(-c2cnc(C(O)c3cc(Cl)cc(Cl)c3)[nH]2)cc1 (configuration not stated) 37.2%
COc1ccc(OC)c(S(=O)(=O)N2CCCC(C(=O)NCCc3ccccc3)C2)c1 (configuration not stated) 5.79%
COc1ccc(C(NC(=O)C2CCN(CCCc3ccccc3)CC2)c2cccs2)cc1 (configuration not stated) 2.75%
CCOC(=O)N1CCN(C(=O)Cn2cnc3ccccc3c2=O)CC1 -3.74%
COc1ccc(-c2cc(NC=O)c3ncc(-c4cc(OC)c(OC)c(OC)c4)n3c2)c(OC)c1 1.14%
COc1ccc(C2=Nc3ccccc3NC(=O)C2N(C(=O)c2cc3ccccc3[nH]2)c2ccccc2)cc1 (configuration not stated) -169%
Cc1ccc2nc(-c3ccncc3)cc(C(=O)Nc3ccc(OC(F)F)cc3)c2c1 27.7%
